Values joined by “and” are separate entries in the source; they are usually repeats but may differ in a detail not shown here. Equal entries are not always repeated. Inconclusive results are not listed. Some structures have more than one record in an assay (separate samples or runs), and their calls can disagree. Active and inactive are the calls of the source. The calls were made as follows, unless noted: active = hit-call score of the fitted dose curve at least 0.9, where 1 is the maximum; inconclusive = response in the unintended direction; inactive = score below 0.9.
What was measured:
[1] = target: Bile acid receptor (Homo sapiens) (UniProt Q96RI1); assay: OT_FXR_FXRSRC1_0480: Odyssey Thera (OT) 8-hour HEK293T Protein-Complementation Assay for Farnesoid X receptor/SRC-1 Co-activator (AID 2283383)
Sequence of Bile acid receptor (Homo sapiens) (Q96RI1 whole entry, looked up, the tested form may be a part): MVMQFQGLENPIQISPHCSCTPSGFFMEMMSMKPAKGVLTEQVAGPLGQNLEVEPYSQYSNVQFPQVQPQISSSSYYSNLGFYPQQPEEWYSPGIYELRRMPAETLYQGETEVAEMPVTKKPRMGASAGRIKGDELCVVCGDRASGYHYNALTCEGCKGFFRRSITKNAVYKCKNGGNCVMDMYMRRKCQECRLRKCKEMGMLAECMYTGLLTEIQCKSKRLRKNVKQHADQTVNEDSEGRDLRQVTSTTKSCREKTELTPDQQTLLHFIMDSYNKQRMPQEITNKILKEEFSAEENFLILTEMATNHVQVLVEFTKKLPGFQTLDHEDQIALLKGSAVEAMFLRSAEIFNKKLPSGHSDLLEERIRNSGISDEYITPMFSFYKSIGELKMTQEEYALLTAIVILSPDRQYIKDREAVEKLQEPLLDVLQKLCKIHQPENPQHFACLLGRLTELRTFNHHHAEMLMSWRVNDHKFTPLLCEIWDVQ
Procedure, shortened: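 Human kidney HEK293T cells carried FXR/SRC-1 fragment-complementation constructs. Compounds were added and incubated 8 h. Reporter reassembly upon receptor–co-activator interaction was then quantified by fluorescence, with curves fitted in the positive direction relative to DMSO.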

[2] = target: Bile acid receptor (Homo sapiens) (UniProt Q96RI1); assay: OT_FXR_FXRSRC1_1440: Odyssey Thera (OT) 24-hour HEK293T Protein-Complementation Assay for Farnesoid X receptor/SRC-1 Co-activator (AID 2283384)
Procedure, shortened: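 Compounds are applied to human kidney HEK293T cells expressing bait and prey fused to reporter protein fragments; after 24 h, reconstituted reporter fluorescence is measured. Activity is fitted as signal gain over DMSO.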

[3] = target: Retinoic acid receptor RXR-alpha (Homo sapiens) (UniProt P19793); assay: OT_NURR1_NURR1RXRa_0480: Odyssey Thera (OT) 8-hour HEK293T Protein Complementation Assay for Nurr1/retinoid X receptor (RXR) (AID 2283385)
Sequence of Retinoic acid receptor RXR-alpha (Homo sapiens) (P19793 whole entry, looked up, the tested form may be a part): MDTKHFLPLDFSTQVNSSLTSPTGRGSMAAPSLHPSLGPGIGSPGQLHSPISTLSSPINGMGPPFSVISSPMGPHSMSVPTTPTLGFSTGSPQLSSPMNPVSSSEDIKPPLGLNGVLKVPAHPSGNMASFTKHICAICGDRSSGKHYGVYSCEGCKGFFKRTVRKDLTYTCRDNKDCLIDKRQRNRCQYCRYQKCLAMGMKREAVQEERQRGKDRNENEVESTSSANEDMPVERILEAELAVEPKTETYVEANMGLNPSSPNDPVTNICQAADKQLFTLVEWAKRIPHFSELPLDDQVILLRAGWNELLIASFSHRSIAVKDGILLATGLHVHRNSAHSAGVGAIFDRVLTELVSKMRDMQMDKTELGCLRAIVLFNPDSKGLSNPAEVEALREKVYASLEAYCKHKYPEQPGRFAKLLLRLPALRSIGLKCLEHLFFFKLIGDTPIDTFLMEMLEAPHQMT
Procedure, shortened: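 8 h compound exposure, HEK293T; Nurr1/RXRα fragment complementation; fluorescence intensity; positive fitting direction vs DMSO baseline.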

[4] = target: Retinoic acid receptor RXR-alpha (Homo sapiens) (UniProt P19793); assay: OT_NURR1_NURR1RXRa_1440: Odyssey Thera (OT) 24-hour HEK293T Protein Complementation Assay for Nurr1/retinoid X receptor (RXR) (AID 2283386)
Procedure, shortened: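 Interaction of Nurr1 with RXRα brings fused reporter fragments together in human HEK293T cells, restoring a functional reporter. Fluorescence intensity is measured 24 h after chemical treatment, and values are analysed in the positive direction against DMSO.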

[5] = target: Peroxisome proliferator-activated receptor gamma (Homo sapiens) (UniProt P37231); assay: OT_PPARg_PPARgSRC1_0480: Odyssey Thera (OT) 8-hour Protein-Complementation Assay for Peroxisome Proliferator-activated Receptor Gamma / SRC-1 Co-activator (AID 2283387);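 also: nuclear to cytoplasmic split Venus YFP fluorescence ratio reporting PPARg SRC-1 interaction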
Sequence of Peroxisome proliferator-activated receptor gamma (Homo sapiens) (P37231 whole entry, looked up, the tested form may be a part): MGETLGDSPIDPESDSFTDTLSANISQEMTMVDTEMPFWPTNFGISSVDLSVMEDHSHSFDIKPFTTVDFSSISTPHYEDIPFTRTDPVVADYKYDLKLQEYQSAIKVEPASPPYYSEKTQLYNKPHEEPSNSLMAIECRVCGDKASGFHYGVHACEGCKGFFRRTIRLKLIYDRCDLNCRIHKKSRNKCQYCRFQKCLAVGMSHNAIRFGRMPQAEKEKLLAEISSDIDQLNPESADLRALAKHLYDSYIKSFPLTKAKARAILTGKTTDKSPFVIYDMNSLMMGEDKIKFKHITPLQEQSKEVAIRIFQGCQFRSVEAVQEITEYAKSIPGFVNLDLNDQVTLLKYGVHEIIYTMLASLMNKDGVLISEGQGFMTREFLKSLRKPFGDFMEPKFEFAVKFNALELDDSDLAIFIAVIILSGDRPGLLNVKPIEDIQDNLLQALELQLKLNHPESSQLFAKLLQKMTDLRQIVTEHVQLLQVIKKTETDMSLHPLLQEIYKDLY
Procedure, shortened: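 Read-out: 488 nm N/C fluorescence ratio from complemented Venus YFP fragments, ≥350 cells per image, gain-of-signal fitted against DMSO baseline. Fusions of PPARg/SRC-1 with IFP1/IFP2 expressed transiently in HEK293T; compounds applied 8 h.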

[6] = target: Peroxisome proliferator-activated receptor gamma (Homo sapiens) (UniProt P37231); assay: OT_PPARg_PPARgSRC1_1440: Odyssey Thera (OT) 24-hour Protein-Complementation Assay for Peroxisome Proliferator-activated Receptor Gamma/ SRC-1 Co-activator (AID 2283388);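 also: nuclear to cytoplasmic ratio of reconstituted Venus YFP fluorescence in fixed imaged cells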
Procedure, shortened: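 Transient HEK293T, YFP fragments 1-158/159-239 (mutant IFP1/IFP2) fused to PPARg/SRC-1; 24 h dosing; fix 4% formaldehyde, Draq5; Opera imaging 488/635 nm; N/C ratio, gain vs DMSO.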

[7] = CEETOX_H295R_11DCORT: CeeTox H295R High-throughput Steroidogenesis Assay for 11-Deoxycortisol (11DCORT) (AID 2283432; active = hit-call score of the fitted dose curve at least 0.9, where 1 is the maximum; inactive = score below 0.9;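 as to AC50: 11-deoxycortisol secreted into the medium measured by LC-MS/MS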); settings: actives raise or lower the signal
Procedure, shortened: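 H295R cells; 10 uM forskolin prestim 48 h; compound in 0.1% DMSO 48 h; media extracted with MTBE; 11-deoxycortisol by LC-MS/MS, 7-point standard curve; gain/loss vs DMSO baseline; viability by MTT in same wells.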

[8] = CEETOX_H295R_OHPREG: CeeTox H295R High-throughput Steroidogenesis Assay for OH-Pregnenolone (OHPREG) (AID 2283434; active = hit-call score of the fitted dose curve at least 0.9, where 1 is the maximum; inactive = score below 0.9); settings: actives raise or lower the signal
Procedure, shortened: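 Human adrenal H295R cells were prestimulated 48 h with 10 uM forskolin, then exposed 48 h to chemical in 0.1% DMSO. Medium 17alpha-hydroxypregnenolone was quantified by HPLC-MS/MS after MTBE extraction; bidirectional fitting versus DMSO baseline.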

[9] = CEETOX_H295R_OHPROG: CeeTox H295R High-throughput Steroidogenesis Assay for OH-Progesterone (OHPROG) (AID 2283435; active = hit-call score of the fitted dose curve at least 0.9, where 1 is the maximum; inactive = score below 0.9;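 as to AC50: 17alpha-hydroxyprogesterone secreted into medium measured by HPLC-MS/MS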); settings: actives raise or lower the signal
Procedure, shortened: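 H295R, 10 uM forskolin prestim 48 h; cmpd in 0.1% DMSO 48 h; medium MTBE-extracted, HPLC-MS/MS for OH-progesterone; 7-pt std curve; bidirectional fit vs DMSO; MTT viability, chemicals diluted until viability >/=70%.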

[10] = CEETOX_H295R_ANDR: CeeTox H295R High-throughput Steroidogenesis Assay for Androstenedione (ANDR) (AID 2283436; active = hit-call score of the fitted dose curve at least 0.9, where 1 is the maximum; inactive = score below 0.9); settings: actives raise or lower the signal
Procedure, shortened: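 H295R human adrenal cells (passages ≤10) were exposed to test chemicals for 48 h; androstenedione in medium was MTBE-extracted and quantified by HPLC-MS/MS against a 7-point standard curve. Bidirectional fitting used DMSO as baseline.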

Measured: AC50

Cc1ccc(C)c(O)c1
inactive: [1] | [2] | [3] | [4] | [5] | [6]

CCCCC(CC)COC(=O)CCCCCCCCC(=O)OCC(CC)CCCC (configuration not stated)
inactive: [1] | [2] | [3] | [4] | [5]

CCc1cc(SCc2sc(-c3ccc(C(F)(F)F)cc3)nc2CN2CCN(c3ccc(OC)cc3)CC2)ccc1OCC(=O)O
inactive: [1]
active: [2] 12 µM | [5] 345 nM and 1.09 µM

CC[C@H](C)C(=O)O[C@H]1C[C@@H](C)C=C2C=C[C@H](C)[C@H](CC[C@@H]3C[C@@H](O)CC(=O)O3)[C@H]21
active: [1] 32 µM | [2] 34.8 µM | [7] 2.84 µM | [8] 0.026 µM | [9] 2.96 µM
inactive: [3] | [4] | [5]

COc1ccc(/C=C/S(=O)(=O)NC(=O)c2ccc(C)cc2Cl)cc1
active: [2] 7.84 µM | [3] 24 µM | [4] 29 µM | [9] 17.7 µM
inactive: [1] | [5] | [7] | [8]

Cc1c(-c2cccnc2)c2ccccc2n1CCCCC(=O)O
inactive: [1] | [2] | [3] | [5] | [6] | [8] | [9]

CNS(=O)(=O)c1cc(C(=O)N2CCC(CCN3C4CCC3CC(n3c(C)nc5ccccc53)C4)(c3cccc(F)c3)CC2)c(Cl)cc1F (configuration not stated)
inactive: [3] | [5] | [6] | [8]
active: [1] 12.6 µM | [2] 17.6 µM | [3] 14.3 µM | [4] 28.4 µM and 12.1 µM | [9] 2.65 µM | [10] 3.6 µM

From PubChem BioAssay (EPA / NIEHS)
